Compound activity deposited in PubChem by National Center for Advancing Translational Sciences (NCATS).
In the library only some 3.1% were active in any assay of this set; here they are far more common.
Nrf2 block: Nrf2 qHTS screen for inhibitors; 360,000 tested, 2.1% active; Potency, µM (top dose mostly 46 µM), usual class: inhibitors; A549 ARE-Fluc reporter, luciferase luminescence, 18-24 h; note: nearly all actives have a fitted effect of over 60% in size
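Nrf2 activity is the BugLite luminescence, read 15 min after reagent at room temperature, following CellTiter-Fluor cytotoxicity readout (30 min, 37C). Compound titrations were applied for 18-24 h to 5000 A549 ARE_Fluc cells/well in 5% FBS OPTI-MEM.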
mIDH1 inhibitor: qHTS for Inhibitors of mutant isocitrate dehydrogenase 1 (IDH1): qHTS | Isocitrate dehydrogenase [NADP] cytoplasmic (Homo sapiens), O75874 | Potency, µM (doses to about 76.6 µM), most hits filed as inhibitors | 390,000 tested, 0.093% active | IDH1-R132H enzyme, NADPH consumption, diaphorase/resazurin fluorescence; note: nearly all actives have a fitted effect of over 65% in size
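IDH1-R132H (0.5 ug/mL dispensed) in pH 7.5 Tris buffer was preincubated 30 min with compound, then given a substrate mix of 0.016 mM NADPH and 2 mM alpha-KG for 80 min at room temperature; remaining NADPH was read by diaphorase/resazurin fluorescence.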
A549 viability: Nrf2 qHTS screen for inhibitors: counterscreen for cytotoxicity; A549 ARE-Fluc cells, CellTiter-Fluor viability, 18-24 h; Potency, µM (top dose mostly 46 µM), actives largely listed as inhibitors; 390,000 tested, 0.16% active
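Cytotoxicity counterscreen: CellTiter-Fluor fluorescence was measured in A549 ARE_Fluc cells after 18-24 h of compound exposure in a concentration series. The subsequent BugLite luminescent read reports ARE-luciferase activity.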
Mito fusion yeast: qHTS Assay for Small Molecule Inhibitors of Mitochondrial Division or Activators of Mitochondrial Fusion; Potency, µM (series often up to 46.1 µM), most hits filed as activators; AID 485298, 2010; 320,000 tested, 0.23% active; S. cerevisiae fusion-defective mutant growth rescue, CellTiterGlo 48 h; note: nearly all actives have a fitted effect of over 45% in size
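S. cerevisiae fusion-defective temperature-sensitive mutants (e.g. fzo1-1, mgm1-5) grown 48 h at 37C in YPEG (ethanol/glycerol non-fermentable) medium with 23 nl compound per well; growth rescue read as CellTiterGlo luminescence.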
TrxR1 substrate: qHTS Assay for Substrates of Mammalian Selenoprotein Thioredoxin Reductase 1 (TrxR1): qHTS; Thioredoxin reductase 1, cytoplasmic (Rattus norvegicus), O89049; purified TrxR1 substrate turnover, NADPH consumption readout; Potency, µM (highest dose often 114 µM); 390,000 tested, 0.01% active; note: nearly all actives have a fitted effect of over 50% in size
Target sequence (O89049 whole entry, looked up): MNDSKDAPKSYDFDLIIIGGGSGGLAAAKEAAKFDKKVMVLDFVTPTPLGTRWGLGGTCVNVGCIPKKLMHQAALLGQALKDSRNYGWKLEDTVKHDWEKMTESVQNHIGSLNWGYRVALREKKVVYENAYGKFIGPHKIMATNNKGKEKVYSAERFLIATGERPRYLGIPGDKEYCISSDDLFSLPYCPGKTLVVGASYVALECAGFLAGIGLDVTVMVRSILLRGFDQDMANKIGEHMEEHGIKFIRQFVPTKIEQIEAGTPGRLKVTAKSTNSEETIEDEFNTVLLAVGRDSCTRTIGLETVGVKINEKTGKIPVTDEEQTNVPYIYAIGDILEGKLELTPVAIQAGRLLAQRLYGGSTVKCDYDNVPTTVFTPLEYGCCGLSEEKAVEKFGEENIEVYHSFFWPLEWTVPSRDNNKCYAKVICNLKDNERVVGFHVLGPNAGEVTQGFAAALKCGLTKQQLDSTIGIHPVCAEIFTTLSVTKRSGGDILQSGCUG
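Rat TrxR1, dispensed at 90 nM, was prereduced with 400 uM NADPH (final) for 5 min at ~22 deg C, then incubated with compound 15 min before 400 uM selenite. A first-read NADPH fluorescence drop versus no-compound background flagged substrates.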
TrxR1 inh: qHTS Assay for Inhibitors of Mammalian Selenoprotein Thioredoxin Reductase 1 (TrxR1): qHTS; Thioredoxin reductase 1, cytoplasmic (Rattus norvegicus), O89049; Potency, µM (series often up to 114 µM), usual class: inhibitors; 390,000 tested, 1% active; AID 588453, 2011; recombinant rTrxR1, NADPH fluorescence consumption, selenite substrate; note: nearly all actives have a fitted effect of over 65% in size
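Rat TrxR1 (90 nM in the dispensed reagent) was pre-reduced with 400 uM NADPH for 5 min at room temperature, then incubated with compound for 15 min. After 400 uM selenite was added, NADPH fluorescence (Ex 340/Em 450 nm) was followed for 8 min.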
Of the large screens only hits and unclear results are named; the others gave an inactive call; ! = a repeat was not active. Calls come from the whole dose curve; as a rule, active = well fitted curve in the direction sought with a large enough effect; inconclusive = small, poorly fitted or top-dose-only effect, or another doubt; inactive = no such curve, though single readings can be large; an effect the other way counts as inactive or inconclusive.

Cc1ccc(C(=O)CCS(=O)(=O)c2ccc(F)cc2)cc1	TrxR1 inh 1.12µM
CCC(C)(C)c1ccc(OCCCC[n+]2ccc(C)cc2)c(C(C)(C)CC)c1	Nrf2 block 13µM, A549 viability inconclusive
CC(C)(C)OC(=O)N1CCC[C@H]1c1nnc(SCc2ccc(Cl)cc2)o1	none
CCOc1cc2nc(-c3ccc(OC)c(OC)c3)nc(N3CC(C)OC(C)C3)c2cc1OC (centres undefined)	none (no result: Nrf2 block, mIDH1 inhibitor, A549 viability, TrxR1 substrate, TrxR1 inh)
COc1ccc(C2c3c(-c4ccc(F)cc4)n[nH]c3C(=O)N2c2ccccc2)cc1OC (centres undefined)	none (no result: Mito fusion yeast)
COc1ccc(C(=O)NC(=S)Nc2ccc3c4c(cccc24)CC3)cc1OC	Nrf2 block 7.3µM, TrxR1 inh inconclusive
O=C(Nc1nnc(Cc2ccccc2)s1)c1ccco1	Nrf2 block inconclusive
CCOc1ccc(NC(=O)Cn2c(=O)n(-c3ccc(C)cc3)c(=O)c3cc(OC)c(OC)cc32)cc1	none (no result: Mito fusion yeast)
Cc1ccc(SC(=O)c2c(C)noc2-c2cc(C)on2)cc1	TrxR1 inh 40µM
Cc1ccc(/C=[N+](\[O-])c2ccc(N(C)C)cc2)c2nsnc12	Nrf2 block inconclusive, TrxR1 inh 22µM
CCCCC(c1nnnn1CC1CCCO1)N1CCN(c2nc3ccccc3s2)CC1 (centres undefined)	Nrf2 block inconclusive, Mito fusion yeast 14µM
CCOC(=O)c1ccc(S(=O)(=O)N2CCN(c3nc(-c4cccs4)nc4ccccc34)CC2)cc1	none (no result: mIDH1 inhibitor, Mito fusion yeast)
Oc1c(C(c2ccccc2)N2CCOCC2)ccc2ccccc12 (centres undefined)	TrxR1 inh 3.2µM (no result: Mito fusion yeast)
CCOC(=O)c1ccc(N2C(=O)c3n[nH]c(-c4ccco4)c3C2c2ccc(OCC)cc2)cc1 (centres undefined)	Nrf2 block 18µM, A549 viability inconclusive (no result: Mito fusion yeast)
COc1ccc(/C=N\NC(=O)c2ccccc2F)cc1COc1ccc(F)cc1	TrxR1 inh inconclusive
CSc1ccc(CN(C)C(=O)CNC(=O)c2sc3ccccc3c2Cl)cc1	Nrf2 block 10.3µM, A549 viability inconclusive
CCN(CC)CC#CCOC(=O)C(O)(c1ccccc1)C1CCCCC1 (centres undefined)	Mito fusion yeast 23µM!
CCOc1cc(/C=C2\NC(=O)NC2=O)cc([N+](=O)[O-])c1O	A549 viability inconclusive, TrxR1 inh 50µM
O=C(Cc1ccccc1Nc1c(Cl)cccc1Cl)OCO/N=[N+](\[O-])N1CCCC1	none (no result: mIDH1 inhibitor, Mito fusion yeast)
O=C(CSc1nc2ccc([N+](=O)[O-])cc2s1)NCC1CCCO1 (centres undefined)	Nrf2 block inconclusive
O=C1c2ccccc2C(=O)N1c1cnc2ccccc2c1	none (no result: mIDH1 inhibitor, Mito fusion yeast, TrxR1 substrate, TrxR1 inh)
O=C(CSc1cn(CCNC(=O)c2ccc3ccccc3c2)c2ccccc12)NCc1ccco1	Nrf2 block 23µM, TrxR1 inh inconclusive
COc1cc(/C=C(\C#N)c2nc3ccc(C)cc3[nH]2)cc([N+](=O)[O-])c1O	Nrf2 block inconclusive, A549 viability 21µM
C=C1C=C(C)n2ncc(C(=O)Nc3ccc(F)cc3F)c2N1	none (no result: Nrf2 block, mIDH1 inhibitor, A549 viability, Mito fusion yeast)
CC(=O)c1ccc(NC(=O)C2CCCN(c3ncnc4c3nc3n4CCCCC3)C2)cc1 (centres undefined)	none
COc1ccc(N=c2cc(-c3ccc(OC)cc3)oc3ccccc23)cc1	Nrf2 block 16.4µM, A549 viability inconclusive
COc1ccc(Cn2c(O)c(C=Nc3ccc(C)cc3)c3ccccc3c2=O)cc1	Nrf2 block 9.2µM, A549 viability inconclusive
COc1ccc(Oc2nc3c(c(=O)n(C)c(=O)n3C)n2Cc2cccc(OC)c2)cc1	none
COCCNC(=O)c1c[nH]c2ccc(S(=O)(=O)N3CCc4ccccc43)cc2c1=O	Nrf2 block 16.4µM
